Screening results: PubChem, National Center for Advancing Translational Sciences (NCATS)
Rows were chosen to be rich in hits. Some 7% of all compounds tested hit in one or more screens of this group.
BAZ2B block – inhibitors of human BAZ2B bromodomain. AlphaScreen BAZ2B-H3K14Ac peptide displacement. Potency, µM (series often up to 114 µM), hits mostly inhibitors. AID 504333. Q9UIF8. hit rate 4.4% among 360,000; further: nearly all actives have a fitted effect of over 60% in size
Target sequence (Q9UIF8 whole entry, looked up): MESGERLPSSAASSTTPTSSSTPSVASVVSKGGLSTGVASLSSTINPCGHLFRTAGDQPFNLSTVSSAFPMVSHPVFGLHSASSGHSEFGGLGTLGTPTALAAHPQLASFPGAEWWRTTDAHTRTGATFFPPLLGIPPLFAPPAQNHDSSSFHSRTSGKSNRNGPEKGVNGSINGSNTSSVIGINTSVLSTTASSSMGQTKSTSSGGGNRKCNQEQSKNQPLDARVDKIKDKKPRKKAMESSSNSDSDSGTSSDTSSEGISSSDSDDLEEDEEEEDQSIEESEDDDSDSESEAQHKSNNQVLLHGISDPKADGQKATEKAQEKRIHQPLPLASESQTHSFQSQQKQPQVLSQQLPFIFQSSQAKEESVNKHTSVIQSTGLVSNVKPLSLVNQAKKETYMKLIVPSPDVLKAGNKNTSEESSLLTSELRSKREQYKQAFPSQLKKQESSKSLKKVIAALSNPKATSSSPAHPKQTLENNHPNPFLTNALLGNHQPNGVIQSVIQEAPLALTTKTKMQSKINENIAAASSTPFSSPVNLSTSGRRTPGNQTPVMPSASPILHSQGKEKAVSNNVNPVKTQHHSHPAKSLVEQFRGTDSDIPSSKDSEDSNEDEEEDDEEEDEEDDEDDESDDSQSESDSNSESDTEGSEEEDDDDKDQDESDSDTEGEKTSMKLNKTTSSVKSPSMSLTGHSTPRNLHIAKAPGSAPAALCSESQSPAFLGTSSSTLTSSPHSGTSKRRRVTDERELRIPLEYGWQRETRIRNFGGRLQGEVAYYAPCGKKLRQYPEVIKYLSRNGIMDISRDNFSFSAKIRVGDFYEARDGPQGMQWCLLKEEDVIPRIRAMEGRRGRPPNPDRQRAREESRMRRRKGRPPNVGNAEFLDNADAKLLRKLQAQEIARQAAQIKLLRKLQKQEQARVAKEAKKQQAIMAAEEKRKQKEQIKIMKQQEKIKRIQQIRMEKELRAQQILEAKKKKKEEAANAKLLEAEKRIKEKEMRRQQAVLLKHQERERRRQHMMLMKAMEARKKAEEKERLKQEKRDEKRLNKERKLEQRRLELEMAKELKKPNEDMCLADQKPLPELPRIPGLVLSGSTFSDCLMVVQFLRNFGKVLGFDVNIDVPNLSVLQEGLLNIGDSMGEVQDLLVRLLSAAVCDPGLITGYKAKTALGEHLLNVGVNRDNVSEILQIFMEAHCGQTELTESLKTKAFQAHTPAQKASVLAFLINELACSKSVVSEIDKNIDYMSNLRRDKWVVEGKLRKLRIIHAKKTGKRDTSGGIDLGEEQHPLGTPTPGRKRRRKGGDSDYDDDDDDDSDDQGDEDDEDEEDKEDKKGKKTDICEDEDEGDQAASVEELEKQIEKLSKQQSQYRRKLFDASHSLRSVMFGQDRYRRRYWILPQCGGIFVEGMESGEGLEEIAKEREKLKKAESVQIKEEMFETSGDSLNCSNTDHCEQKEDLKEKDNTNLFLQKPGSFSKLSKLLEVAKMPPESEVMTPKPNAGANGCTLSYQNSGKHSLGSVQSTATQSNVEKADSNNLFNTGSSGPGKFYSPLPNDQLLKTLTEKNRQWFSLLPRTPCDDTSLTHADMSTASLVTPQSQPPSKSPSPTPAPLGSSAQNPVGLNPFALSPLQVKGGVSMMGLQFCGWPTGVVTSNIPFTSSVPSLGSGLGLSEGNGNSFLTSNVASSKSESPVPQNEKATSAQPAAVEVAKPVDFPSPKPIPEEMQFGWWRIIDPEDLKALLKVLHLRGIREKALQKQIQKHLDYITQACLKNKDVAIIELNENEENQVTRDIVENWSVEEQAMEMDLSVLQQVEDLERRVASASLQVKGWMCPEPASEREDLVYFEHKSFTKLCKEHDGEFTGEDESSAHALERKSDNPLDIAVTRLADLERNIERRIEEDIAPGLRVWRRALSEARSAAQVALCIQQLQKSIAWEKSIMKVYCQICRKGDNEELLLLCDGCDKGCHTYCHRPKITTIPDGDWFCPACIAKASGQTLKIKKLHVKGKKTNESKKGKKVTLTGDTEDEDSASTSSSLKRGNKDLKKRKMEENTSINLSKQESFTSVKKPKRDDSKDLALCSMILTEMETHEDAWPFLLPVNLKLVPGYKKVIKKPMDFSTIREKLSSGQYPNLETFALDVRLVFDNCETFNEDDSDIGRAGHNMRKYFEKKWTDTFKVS
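Protein-peptide AlphaScreen: BAZ2B 50 nM, b-H3K14Ac 50 nM, 1x PBS pH 7.4 + 0.01% Tween-20. Preincubation 30 min RT; cpd 30 min RT (top 110 uM); beads 20 min RT, light-protected.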
JMJD2A Tudor – inhibitors of human JMJD2A Tudor domain. Potency, µM (series often up to 114 µM), usual class: inhibitors. O75164. AID 504339. AlphaScreen JMJD2A-Tudor / H3K4me3 peptide binding. hit rate 4.4% among 390,000; further: nearly all actives have a fitted effect of over 50% in size
PI5P4K alpha inh – blocks human PI5P4K alpha kinase activity. P48426. PI5P4Kalpha enzyme, ADP-Glo luminescence, 60 min; active compounds read low. max response, %. hit rate 1.2% among 330,000. AID 652105; active means max response of -50% or lower; inconclusive means between -30% and -50%; inactive means -30% or higher; further: value at the top dose of about 77 µM
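ADP-Glo luminescence end-point read after a 60 min room-temperature kinase reaction of PI5P4Kalpha plus substrate, initiated with ATP at 5 microM final. Buffer: 0.038 M HEPES pH 7.4, EGTA, 0.1% CHAPS, 5% DMSO.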
GCN5L2 inh – GCN5L2 (KAT2A) acetyltransferase inhibition; Potency, µM (series often up to 58.9 µM), actives largely listed as inhibitors; hit rate 0.21% among 390,000; GCN5L2 HAT assay, ThioGlo1 CoA-SH fluorescence; Q92830
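Enzyme at 20nM final was mixed with library compounds for 15 min at room temperature. Peptide H3(1-25) at 75uM, acetyl-CoA at 70uM and ThioGlo1 at 50uM were then added. Plates were read immediately and after 20 min (Ex340nm/Em540nm).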
HP1b binding inh – HP1-beta chromodomain-methylated histone interaction inhibition | P83916 | AlphaScreen HP1-beta / biotin-H3K9me3 peptide binding | Potency, µM (titrated, usually from 114 µM), actives largely listed as inhibitors | hit rate 0.56% among 390,000; further: nearly all actives have a fitted effect of over 70% in size
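Compound inhibition of the preformed complex between 50 nM HP1-beta and 50 nM biotinylated H3K9me3 peptide was read by AlphaScreen. Buffer was PBS pH 7.4 with 0.01% Tween-20. Incubations ran 30 min at room temperature, with 10 ug/mL donor/acceptor beads.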
PLK1 PBD block – blocks phosphopeptide binding to human PLK1 polo-box domain; Plk1 PBD binding of FITC phosphopeptide, fluorescence polarization; Potency, µM, actives largely listed as inhibitors; hit rate 2.8% among 360,000; AID 720504; further: series mostly up to about 57 µM; nearly all actives have a fitted effect of over 65% in size
Numbers stand for hits; 0 = inactive; ? = inconclusive; - = no result given; ! = a repeat was not active. Unless noted, the call rests on the fitted dose curve; in most records, active means well fitted curve in the direction sought with a large enough effect; inconclusive means small, poorly fitted or top-dose-only effect, or another doubt; inactive means no such curve, though single readings can be large; an effect the other way counts as inactive or inconclusive.

SMILES	BAZ2B block	JMJD2A Tudor	PI5P4K alpha inh	GCN5L2 inh	HP1b binding inh	PLK1 PBD block
COCC(C)NC(C(=O)Nc1cccc(C(C)=O)c1)c1ccccc1 (stereo not drawn)	0	0	0	0	0	0
C=C(C)C(=O)Oc1ccc(N=Nc2ccc(C)cc2)ccc1=O	-	3.5µM	0	-	10µM	21µM
CCOC1=C2[C@H](c3ccccc3)N(S(=O)(=O)c3ccc(C)cc3)C(C(C)(C)C)[C@H]2C(C#N)(C#N)C(C#N)(C#N)C1 (stereo partly drawn)	-	-	-50	-	-	0
Cc1csc(Nc2ccccc2)[n+]1C	-	0	0	0	0	0
Cc1cc(-c2nnc(SCC(=O)Nc3c(C)cccc3C)n2N)n[nH]1	0	0	0	0	0	0
Oc1ccccc1/C=N/n1c(COc2ccccc2)n[nH]c1=S	0	79µM	0	0	?	?
Cc1cc2c(cc1C)N[C@]1(C[C@H]3CCCC(=O)N4CC[C@@H](C1)[C@@H]34)C(=NC(C)(C)CC(C)(C)C)N2	-	22µM	0	-	?	0
COc1ccc(OC)c(CCNc2nccn(-c3ccc(C)c(C)c3)c2=O)c1	25µM	56µM	-	0	?	-
COCCN(CCOC)S(=O)(=O)c1ccc(Cl)nc1	0	0	0	0	0	21µM
COc1cccc(S(=O)(=O)N2CCN(S(=O)(=O)c3ccc4c(c3)OCCO4)CC2)c1	-	0	-	-	-	-
Nc1nc(=S)n(-c2ccccc2)[nH]1	?	3.5µM	0	?	?	24µM
COc1cc(OC)c(C2CC(=O)N3CN(c4ccccc4)CSC3=C2C#N)cc1OC (stereo not drawn)	25µM	5.6µM	-	?	?	27µM
CC(=O)Nc1nc(C)cs1	0	0	0	0	0	0
CC(C)C[C@@H](CNCC(=O)[C@H](Cc1ccccc1)NC(=O)c1[nH]cnc1C(=O)N[C@@H](C)CN)NC(=O)c1nc[nH]c1C(=O)N[C@@H](CC(=O)O)C(=O)O	-	?	0	-	0	0
Cc1ccc2c(c1)N(CCCC(=O)Nc1cccc(C(F)(F)F)c1)C(=O)CO2	0	16µM!	0	0	0	27µM
COCCCN1C(=O)/C(=C/c2ccc(CNS(=O)(=O)c3ccccc3)o2)C(C(=O)OC)=C1C	0	56µM	0	0	0	0
Cc1ccccc1C(=O)Nc1nnc(-c2ccc(F)cc2)o1	?	0	0	0	0	0
Clc1ccc(-c2ccc(SCc3ccccn3)nn2)cc1	0	0	-	0	0	0
O=C1CCC[C@@H]2C[C@@]3(C[C@@H]4CCN1[C@H]24)Nc1cc(Cl)ccc1NC3=NC1CCCCC1	-	0	0	-	0	0
C/C(=N\NC(=O)c1ccc(Cn2cc([N+](=O)[O-])cn2)o1)c1cccc(NC(=O)c2cccnc2)c1	0	0	0	0	0	0
O=C(CN(C(=O)c1csnn1)c1ccc(F)c(Cl)c1)NC1CCCC1	0	0	0	0	0	0
CC(C)Oc1ccc(C(CCN)C2CCCCC2)cc1 (stereo not drawn)	50µM	22µM	0	0	79µM	0
CC(C)Cn1cc(NC(=O)NCc2ccc(Cl)cc2)c2ccccc2c1=O	0	39.8µM	-	0	0	-
O=C(COC(=O)c1ccc(Br)o1)NCc1ccco1	-	79.4µM	?	-	0	0
Cc1ccc(SCc2c(C(=O)N/N=C/c3ccc(C)o3)nnn2-c2nonc2N)cc1	-	-	-55	-	-	0
SMILES	BAZ2B block	JMJD2A Tudor	PI5P4K alpha inh	GCN5L2 inh	HP1b binding inh	PLK1 PBD block
COc1cc(/C=C(\C#N)C(=O)Nc2cccc(C(=O)O)c2)ccc1OCc1ccc(F)cc1	0	0	0	0	0	?
C#CCOCCOCCOCCNc1nc(N2CCOCC2)nc(N2CCN(C(=O)[C@H](CCCCN)n3cc(CCC(=O)O)nn3)CC2)n1	-	0	0	-	0	0
O=C(CCN1CCOCC1)c1ccc2c(c1)OCCO2	0	0	0	0	0	?
O=C(NCNC(=O)c1ccccc1)c1ccccc1	0	0	-	0	0	0
COc1ccc2[nH]c3nc(SCC(=O)NNC(=O)c4ccc(OC)c(OC)c4)nnc3c2c1	0	0	-	0	0	0
Cc1ccc2occ(/C=N/O)c(=O)c2c1	0	0	0	0	0	0
CC(=O)Nc1ccc(N2CCOCC2)c(Cl)c1	0	0	0	0	0	0
COc1ccc(NC(=O)CCNC(=O)C2CCN(S(=O)(=O)c3ccccc3)CC2)cc1OC	-	-	0	-	-	0
Cc1ccc(N2C(=O)CS/C2=C(\C(Cl)=C(Cl)Cl)[N+](=O)[O-])cc1	45µM	40µM	-	0	?	0
CCCCOC(=O)CSC1=C(C#N)C(c2ccccc2OCC)C(C#N)C(=O)N1 (stereo not drawn)	50.1µM	0	-	0	0	0
CCc1ccc(S(=O)(=O)/N=C2\C=CC(=O)c3ccccc32)cc1	35µM	-	-	0	-	-
Oc1ccc2ccccc2c1N=Nc1ccccn1	4µM	35µM	0	0	8.9µM	0
